Paper PMC5540273 (PLoS ONE, 2017)
“And” between values parts separate entries of the source, which are not always exact repeats. Equal entries are not always repeated.

Tested on: MST1R
Conditions: concentration: 1 μM, replicates: in singlicate; 1 µM; n = 1
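Also: KINOMEscan kinase panel screen.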

| SMILES | %Inh |
| --- | --- |
| CC(C)(CN)c1nc(-c2ccc(Cl)c(O)c2)c(-c2ccncc2)[nH]1.O=C(O)C(F)(F)F [SB-477794] | 39% and 0% |
| NCCNS(=O)(=O)c1ccc(-c2ccnc3[nH]ccc23)cc1 [GSK977617] | 21% and 16% |
| Cl.Cl.Cl.Fc1ccc(-c2ncn(C3CCNCC3)c2-c2ccnc(Nc3ccccc3)n2)cc1 [SB-238039] | 0% and 40% |

Same assay, conditions: concentration: 1 μM, replicates: in singlicate; n = 1

| SMILES | %Inh [%] |
| --- | --- |
| COc1ccc(Nc2nccc(N3CCC(NC(=O)Nc4cccc(C(C)=O)c4)C3)n2)cc1 (centres unmarked) [GSK1379731] | 17 |
| Fc1ccc(-c2nn3c(OCC(F)(F)F)cccc3c2-c2ccncc2)cc1 [GW514784] | 13 |
| Cc1cn2c(=O)cc(N3CCOCC3)nc2n1Cc1cccc(Cl)c1Cl [GSK2334006] | 28 |
| Fc1ccc(-c2ncn(CCCN3CCOCC3)c2-c2cccnc2)cc1 [SB-211743] | 0 |
| C[C@@H](Oc1cc(-n2cnc3ccc(NC(=O)NC(C)(C)C)cc32)sc1C(N)=O)c1ccccc1Cl [GSK346294] | 29 |
| Cc1ccc(C(=O)NCC(N)=O)cc1-n1c(C)cc(OCc2ccc(F)cc2F)c(Br)c1=O | 29 |
| c1ccc(-c2n[nH]cc2-c2ccnc3ccccc23)nc1 [GW271431] | 32 |
| O=C1Cc2cc(Nc3nc(NCc4cccc(S(=O)(=O)C(F)(F)F)c4)ncc3C(F)(F)F)ccc2N1 | 0 |
| NCC(NC(=O)c1cc(-c2cn[nH]c2)c(-c2ccnc3[nH]ccc23)s1)c1ccccc1.O=C(O)C(F)(F)F.O=C(O)C(F)(F)F (centres unmarked) [GSK1325775] | 5 |
| COc1ccc(Nc2nccc(N3CCC(NC(=O)Nc4cc(C)ccc4C)C3)n2)cc1 (centres unmarked) [GSK1379741] | 55 |
| CC(C)Oc1ccc2c(-c3ccnc(Nc4ccc(N5CCN(C)CC5)cc4)n3)cnn2n1 [GW696155] | 0 |
| O=C(c1ccc(-c2cc(-c3c[nH]nc3-c3ccccn3)ccn2)cc1)N1CCOCC1 [GW812171] | 0 |
| CN(C(=O)c1ccc(-c2cc(-c3c[nH]nc3-c3ccccn3)ccn2)cc1)C1CCOCC1 [GW810083] | 0 |
| O=C(Nc1cccc(-c2nn3ncccc3c2-c2ccnc(Nc3cccc(C(F)(F)F)c3)n2)c1)c1c(F)cccc1F [GSK299495] | 44 |
| Cl.Oc1cccc(Nc2ccnc3cc(-c4ccncc4)ccc23)c1 [GW494601] | 36 |
| O=c1cc(N2CCOCC2)nc2n(Cc3cccc(F)c3)ccn12 [GSK2297430] | 8 |

| SMILES | %Inh [%] |
| --- | --- |
| COc1ccc(CNC(=O)NC2CCN(c3ccnc(Nc4ccc(OC)cc4)n3)C2)cc1 (centres unmarked) [GSK1379727] | 40 |
| CCc1nc(-c2cccc(C)c2)c(-c2ccnc(NCc3ccccc3)c2)s1 | 8 |
| CCc1ccnc(/C=C/c2n[nH]c3cc(Sc4ccccc4C(=O)NC)ccc23)c1 | 16 |
| Cc1nnc(-c2ccc(C)c(-c3ccc(C(=O)Nc4ccc(NS(C)(=O)=O)cc4)cc3)c2)o1 [GW702865] | 13 |
| Cc1nnc(-c2ccc3ncc(-c4ccc(S(C)=O)cc4)n3c2)o1 (centres unmarked) | 0 |
| CC(=O)Nc1ccc(COc2ccc(Nc3ccnc4cc(-c5ccccn5)ccc34)cc2)cc1.Cl [GW440148] | 56 |
| CCn1cnc2c(N)ncnc21 [GW345098] | 0 |
| Cc1nnc(-c2ccc3occ(-c4ccc(C(C)O)cc4)c3c2)o1 (centres unmarked) | 15 |
| O=c1cc(N2CCOCC2)nc2n(Cc3cccc(Cl)c3Cl)c(C3CC3)nn12 [GSK2358994] | 14 |
| O=C(NCCCN1CCOCC1)c1cccc(Nc2nccc(Nc3ccc(Oc4ccccc4)cc3)n2)c1 [GW663929] | 37 |
| [2H]C([2H])(c1cccc(C(F)(F)F)c1C)n1ccn2c(=O)nc(N3CCOCC3)cc12 [GSK2336394] | 33 |
| NS(=O)(=O)CCc1cccc(Nc2nccc(-c3c(-c4cccc(NC(=O)c5c(F)cccc5F)c4)nn4ccccc34)n2)c1 [GSK336735] | 62 |
| CN1c2ccc(NCc3ccc(F)cc3)cc2-c2c(cnn2C)S1(=O)=O | 0 |
| COCCNC(=O)c1ccc(-c2cc(C(=O)NC3CC3)cc(F)c2C)cc1 [GW868318] | 20 |
| N#Cc1ccc(-c2cc(-c3c[nH]nc3-c3ccccn3)ccn2)cc1 [GW693028] | 26 |
| O=C(NOCC1CC1)c1ccc(F)c(F)c1Nc1ccc(I)cc1Cl | 0 |
